Only some compounds are listed: those with a hit (about 32% of all), similar ones and a draw of the others.
CYP2C9 activ: human CYP2C9 activators, primary screen, biochemical, luminescence | recombinant CYP2C9, luciferin-H conversion; active compounds read high; factor 1 = untreated enzyme, 0 = blocked | activation factor at 5 µM | 1.4% of 96,000 active | AID 1024, 2008;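 active = activation factor of 2 or more for CYP2C9 at a 5 µM dose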
CYP2C19 inh: blockers of cytochrome P450 2C19 activity – biochemical, luminescence, ADME assay, primary screen; P33261; CYP2C19 Supersomes, luciferin-H EGE luminescence, 30 min; inhibition, % at 5 µM; 21% of 96,000 active;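 active = CYP2C19 inhibition above a set limit at 5 µM in the primary screen, cut at about 50% in these data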
Target sequence (P33261 whole entry, looked up): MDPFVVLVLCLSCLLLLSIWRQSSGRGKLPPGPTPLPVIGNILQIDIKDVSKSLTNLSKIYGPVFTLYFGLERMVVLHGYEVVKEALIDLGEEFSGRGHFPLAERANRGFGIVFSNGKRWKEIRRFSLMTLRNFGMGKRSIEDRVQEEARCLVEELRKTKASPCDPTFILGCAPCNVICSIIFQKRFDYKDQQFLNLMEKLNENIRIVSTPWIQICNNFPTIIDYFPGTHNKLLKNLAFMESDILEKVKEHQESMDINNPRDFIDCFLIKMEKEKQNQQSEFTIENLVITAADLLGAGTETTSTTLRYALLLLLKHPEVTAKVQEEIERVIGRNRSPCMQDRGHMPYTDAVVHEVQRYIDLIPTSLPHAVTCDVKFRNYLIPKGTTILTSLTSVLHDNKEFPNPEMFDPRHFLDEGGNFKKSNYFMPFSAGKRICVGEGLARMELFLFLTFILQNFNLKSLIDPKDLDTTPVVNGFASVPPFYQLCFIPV
CYP2C9 inhib: blockers of cytochrome P450 2C9 activity – biochemical, luminescence, ADME assay, primary screen; CYP2C9 Supersomes, luciferin-H conversion; AID 777, 2007; 20% of 96,000 active; inhibition, % at 5 µM;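 active = blocking of liver enzyme CYP2C9 beyond about 50% at 5 µM, limit read from the data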
PostGolgi yeast: phenotypic screen on post-Golgi transport, primary screen; 0.9% of 98,000 active; post-Golgi transport phenotypic cell assay; AID 739, 2007; inhibition, % at 10 µM;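 note: yeast cells grown in 1536-well plates; yeast grown about 18 h at 30C before absorbance read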
PostGolgi ctrl: growth inhibition of yeast control strain, primary screen, counter-screen for post-Golgi transport modulator project | 5% of 98,000 active | inhibition, % at 10 µM | efflux-deficient yeast background strain, growth absorbance A615, 16 h
CYP2C19 activ: human CYP2C19 activators, primary screen, biochemical, luminescence; recombinant CYP2C19, luciferin-H EGE luminescence; active compounds read high; 0 = fully inhibited enzyme, 1 = untreated enzyme; activation factor at 5 µM; 96,000 tested, under 10 active;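 active = activation factor of at least 2 at 5 µM in the primary screen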
Of the large screens only hits and unclear results are named; the others gave an inactive call. Cut-off read from the data, not from the text of the source, unless noted: active = inhibition above about 30%; inactive = the rest.

O=C(Cc1ccccc1)Oc1ccccc1N1C(=O)CCC1=O	none
CCCCOCCCn1c(N)c(C(=O)OCCOC)c2nc3ccccc3nc21	CYP2C9 inhib 51.8
CCCCn1c(N)c(C(=O)OCC2CCCO2)c2nc3ccccc3nc21 (configuration not stated)	CYP2C19 inh 68.1, CYP2C9 inhib 73.7
COCCOC(=O)c1c(N)n(Cc2ccccc2)c2nc3ccccc3nc12	none
Cc1nc2ccc(Cl)cn2c1P(=S)(N1CCOCC1)N1CCOCC1	none
CCN1CCN(Cc2cc(Br)cc(OC)c2O)CC1	none
CCC(CC)C(=O)NC1CCSC1=O (configuration not stated)	none
CN(C)c1ccc(NC(=O)CN2C(=O)CN=C(c3ccccc3)c3ccccc32)cc1	CYP2C19 inh 65
O=C(c1cccc(N2CCCC2=O)c1)N1CCC2(CC1)OCCO2	none
COc1ccccc1N1C(=O)NC(=O)C(CCc2ccncc2)(CCc2ccncc2)C1=O	CYP2C19 inh 91, CYP2C9 inhib 69
Cc1ccc(S(=O)(=O)NP(=O)(Oc2ccccc2)Oc2ccccc2)cc1	CYP2C9 inhib 78
Nc1c(C(=O)NCc2ccco2)c2nc3ccccc3nc2n1Cc1ccc(F)cc1	none
CNP(=S)(NC)OCCOc1ccc(OC)cc1	CYP2C19 inh 84
CC(C)OCCCNC(=O)c1c(N)n(CC2CCCO2)c2nc3ccccc3nc12 (configuration not stated)	CYP2C19 inh 67, CYP2C9 inhib 85
CCC(=NCCOc1ccc(Cl)cc1)c1c(O)n(C)c(=O)n(C)c1=O	none
CCCNC(=O)c1c(N)n(CC2CCCO2)c2nc3ccccc3nc12 (configuration not stated)	PostGolgi ctrl 33
O=P(NS(=O)(=O)c1ccccc1)(Oc1ccccc1)Oc1ccccc1	CYP2C9 inhib 65
N#CC1=C(N)Oc2c(c(=O)oc3ccccc23)C1c1ccncc1 (configuration not stated)	CYP2C19 inh 57.2, CYP2C9 inhib 95.5
Cc1cc(C)c(C2=NOC(O)(C(F)(F)F)C2)c(=O)[nH]1 (configuration not stated)	none
CCCCCSc1cc(OC)c(CCNC)cc1OC	CYP2C19 inh 62.4
CN(C)c1ccc(NC(=O)CN2C(=O)CN=C(c3ccccc3)c3cc(Cl)ccc32)cc1	CYP2C19 inh 96, CYP2C9 inhib 65
CC(=O)c1cccc(NC2=NCC(C)S2)c1 (configuration not stated)	none
NCC(CC(=O)O)C1CCCCC1 (configuration not stated)	none
CN(C)P1(N(C)C)=Nc2c(c(N)nn2C)C(c2ccccc2)=N1	none
CC(NCc1ccc(Cl)c(Cl)c1)C(O)c1ccccc1 (configuration not stated)	CYP2C19 inh 99.8
CN1CCN(CC(=O)Nc2ccc(Cl)cc2C(=O)c2ccccc2)CC1	none
CCCC12CN3CN(C1)CC(CCC)(C3)C2O (configuration not stated)	none
CCOC(=O)c1c(-n2c(C)cc(C=C3C(=O)NC(=S)NC3=O)c2C)sc2c1CCCC2	CYP2C9 inhib 67, PostGolgi yeast 97, PostGolgi ctrl 42
O=C(c1cc2c(s1)-c1ccccc1OC2)N1CCC2(CC1)OCCO2	CYP2C19 inh 84.2
O=C(c1cc2c(s1)CCCC2)N1CCC2(CC1)OCCO2	CYP2C19 inh 91.6
Cc1ccccc1-n1c(C)nc2sccc2c1=O	CYP2C19 inh 53
CC(=O)Nc1cc(C(=O)N2CCC3(CC2)OCCO3)ccc1Sc1ccc(C)cc1	none
CCCCn1c(O)c(C(CC)=Nc2ccc(OCC)cc2)c(=O)[nH]c1=O	none
CCOc1ccc(-n2c(O)c(C=NCCCn3ccnc3)c(=O)[nH]c2=O)cc1	none
CN(C)CC#CCC(O)(c1ccccc1)C1CCCC1 (configuration not stated)	CYP2C19 inh 55
COCCCn1c(N)c(C(=O)NCCC(C)C)c2nc3ccccc3nc21	PostGolgi ctrl 31.7
Cc1nc2sccc2c(=O)n1-c1ccccc1Cl	CYP2C19 inh 63
CC(c1ccccc1F)n1cc(C(=O)Nc2ccc3nc[nH]c3c2)nn1 (configuration not stated)	PostGolgi ctrl 30
Cc1ccc(C2=NCC(=O)N(CC(=O)N3CCCCC3)c3sc(C)c(C)c32)cc1	none
CC(C)(C)c1nc(N2CCN(C(=O)c3ccco3)CC2)c2nnn(Cc3ccccc3Cl)c2n1	CYP2C19 inh 62, CYP2C9 inhib 95
O=C(c1cc2ccccc2oc1=O)N1CCC2(CC1)OCCO2	none
O=c1[nH]c(=S)n(Cc2ccc(F)cc2)c(O)c1C=NCc1cccnc1	CYP2C19 inh 66
O=C1CN=C(c2ccccc2)c2oc3ccc(Br)cc3c2N1	none
CN(C)C(=O)Oc1c(Cl)cc(Cl)c2ccccc12	CYP2C9 activ 3.1
O=C(c1csc2c1CCCCC2)N1CCC2(CC1)OCCO2	CYP2C19 inh 98.4
O=C1NC(=S)NC(=O)C1C/C=C/c1ccccc1	none
C=COCCn1c(C)c(C(=O)OCC)c2cc(O)ccc21	CYP2C19 inh 85.3, CYP2C9 inhib 71.2
N#Cc1cc2c(nc1SCC(=O)Nc1ccc(Cl)cc1)C1CCN2CC1	CYP2C19 inh 92, CYP2C9 inhib 84
CC(C)CCn1c(N)c(C(=O)OCC2CCCO2)c2nc3ccccc3nc21 (configuration not stated)	CYP2C19 inh 63.1, CYP2C9 inhib 84.5
Cc1ccc2occ(CN3CC4CC(C3)c3cccc(=O)n3C4)c(=O)c2c1 (configuration not stated)	none
O=c1c2ccccc2nc(-c2cccs2)n1-c1ccccc1	none
O=C(O)C1CN2CCC1CC2 (configuration not stated)	none
CC(C)C(=O)c1cn(Cc2ccccc2C#N)c2ccccc12	CYP2C19 inh 60
COc1cccc(CN2CCN(C(=O)COc3ccc4ccccc4c3)CC2)c1	none
COc1ccc(Br)cc1CN1CCN(C(=O)Cc2ccccc2)CC1	CYP2C19 inh 88, CYP2C9 inhib 81
CC(C)CCOC(=O)c1c(N)n(CC2CCCO2)c2nc3ccccc3nc12 (configuration not stated)	none
CCOC(=O)Cn1cc([N+](=O)[O-])nc1[N+](=O)[O-]	none
O=P(c1ccccc1)(c1nc2ccccc2s1)N1CCOCC1 (configuration not stated)	none
CC(C)C1(C)N=C(c2ncccc2C(=O)O)NC1=O (configuration not stated)	none
CCCCN1C(=O)NC(=O)C2(Cc3ccccc3N3CCOCC32)C1=O (configuration not stated)	CYP2C19 inh 70, CYP2C9 inhib 67
O=C(Cc1ccc(Br)cc1)N1CCN(Cc2ccccc2)CC1	CYP2C19 inh 84, CYP2C9 inhib 87
